# Luc counter: Counterscreen for Luciferase (Kinase-Glo TM) Inhibition. Potency, µM (highest dose often 38.3 µM), without a hit: top-dose activity change, negative = inhibition, usual class: inhibitors. 200,000 tested, 0.28% active. Kinase-Glo luciferase, ATP luminescence, 8 min. AID 1379, 2008; note: % is set by controls: 0 for no effect and ±100 for the full control effect; nearly all actives have a fitted effect of over 60% in size
#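 Compounds were added to a substrate mix at pH 7.2 (50 mM imidazole, 10 uM ATP, within the enzyme's linear range), followed by Kinase-Glo detection reagent; luminescence was measured after 8 minutes at ambient temperature.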
# SMN2 splice enh: qHTS Assay for Enhancers of SMN2 Splice Variant Expression. HEK293 SMN2-luciferase splicing reporter, luminescence, 30-36 h. Potency, µM (highest dose often 46.1 µM), for inactives: at the top dose activity change, positive = activation, most hits filed as activators. 210,000 tested, 2.8% active. AID 1458, 2008; note: % of control where 0% means no effect; nearly all actives have a fitted effect of over 55% in size
#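 qHTS luciferase splicing reporter: luminescence rises when SMN2 exon 7 is included in transfected HEK293 cells. Compound exposure lasted 30-36 h at 37C, with 4.5 mM final sodium butyrate as control, followed by a ONE-Glo read.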
# Rab9 prom act: qHTS Assay for Rab9 Promoter Activators | Huh7 Rab9 promoter-luciferase reporter, luminescence, 24 h | Potency, µM (titrated, usually from 9.22 µM), inactives show at the highest dose activation, negative = inhibition, usual class: activators | 320,000 tested, 2.8% active; note: % of control where 0% means no effect; nearly all actives have a fitted effect of over 60% in size
#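 Steps: seed 1500 Huh7 Rab9-luc cells per well, rest 2 h at 37 °C; add compound in DMSO; incubate 24 h; add luciferase reagent, 10 min ambient; read luminescence.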
# NPC1 promoter act: qHTS Assay for NPC1 Promoter Activators; Potency, µM (series often up to 9.22 µM), inactives show at the top dose activation, actives largely listed as activators; 320,000 tested, 2.4% active; Huh7 NPC1 promoter luciferase reporter, 24 h; AID 485313, 2010; note: % of control where 0% means no effect; nearly all actives have a fitted effect of over 60% in size
#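 Stably transfected Huh7 (NPC1 promoter→luciferase), 1500 cells/well in Opti-MEM + 10% FBS, 2 h settle, then compound 24 h at 37 °C. Luminescence after 10 min with Amplite reagent.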
# FLuc modulator: qHTS profiling assay for firefly luciferase inhibitor/activator using purifed enzyme and Km concentrations of substrates (counterscreen for miR-21 project). Potency, µM (series often up to 57.5 µM), for the others: top-dose activity change, negative = inhibition, most hits filed as inhibitors. AID 588342, 2011. 360,000 tested, 6.9% active. purified FLuc, Km substrates, luminescence inhibition;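 note: plate controls were vehicle for no effect and reference inhibitor for full effect; nearly all actives have a fitted effect of over 55% in size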
# Target sequence (P08659 whole entry, looked up): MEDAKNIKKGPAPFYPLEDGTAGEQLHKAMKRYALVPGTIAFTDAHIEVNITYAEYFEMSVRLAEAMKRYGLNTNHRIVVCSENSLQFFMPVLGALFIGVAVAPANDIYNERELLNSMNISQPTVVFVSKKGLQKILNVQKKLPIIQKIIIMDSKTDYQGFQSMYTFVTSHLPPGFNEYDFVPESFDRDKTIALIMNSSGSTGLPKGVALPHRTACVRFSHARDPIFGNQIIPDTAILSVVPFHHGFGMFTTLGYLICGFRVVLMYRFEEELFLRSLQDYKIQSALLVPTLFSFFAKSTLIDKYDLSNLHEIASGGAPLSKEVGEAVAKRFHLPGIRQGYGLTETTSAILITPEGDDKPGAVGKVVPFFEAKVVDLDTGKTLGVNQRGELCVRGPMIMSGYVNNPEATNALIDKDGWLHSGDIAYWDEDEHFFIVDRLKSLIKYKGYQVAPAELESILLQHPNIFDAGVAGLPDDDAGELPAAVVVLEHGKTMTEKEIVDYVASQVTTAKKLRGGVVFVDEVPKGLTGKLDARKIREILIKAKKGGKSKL
#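 Purified P. pyralis luciferase, 10 nM final, with Km-level 10 uM D-luciferin and 10 uM ATP in 50 mM Tris acetate pH 7.5, 10 mM Mg acetate, 0.01% Tween-20, 0.05% BSA; 6-point qHTS titration about 60 µM downward; luminescence read.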
# ELG1 genotoxic: qHTS screen for small molecules that induce genotoxicity in human embryonic kidney (HEK293T) cells expressing luciferase-tagged ELG1 | 330,000 tested, 1.3% active | HEK293T ELG1-luciferase reporter, luminescence, 16 h | AID 504466, 2011 | Potency, µM (top dose mostly 46 µM), for inactives: at the highest dose activity change, positive = activation, hits mostly activators; note: % of control where 0% means no effect; nearly all actives have a fitted effect of over 60% in size
#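 HEK293T cells expressing luciferase-tagged ELG1 were exposed to compound or DMSO vehicle for 16 hr at 37 °C and 5% CO2. Luciferase activity was then measured with ONE-Glo after 30 min at room temperature.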
# * = called active by the depositor; ? = inconclusive; . = no result shown; [ ] = remark or other dose. A selection: hits, their analogues and other compounds. The true share with any hit is near 7.4%. Calls come from the whole dose curve; as a rule, active = well fitted curve in the direction sought with a large enough effect; inconclusive = small, poorly fitted or top-dose-only effect, or another doubt; inactive = no such curve, though single readings can be large; an effect the other way counts as inactive or inconclusive. Potency is the fitted concentration of half-maximal effect.
SMILES,Luc counter,SMN2 splice enh,Rab9 prom act,NPC1 promoter act,FLuc modulator,ELG1 genotoxic
CCN(CC)c1ccc(/C=N/NC(=O)c2ccc3nc[nH]c3c2)c(O)c1,.,.,-39.4%,-32.4%,13.5µM*,?
C/C(=N\NC1=NCCN1)c1ccc(Cl)cc1,.,.,-3.2%,-3.5%,2.5%,-0.4%
COc1ccc(/C=C2\N=C(c3ccccc3)N(c3ccc(C(=O)O)cc3)C2=O)cc1OC,.,.,12.2%,12.9%,5.36µM*,14.5%
Cc1ccc(CNC(=O)c2cc3c(=O)n4cccc(C)c4nc3s2)cc1,.,16.7%,.,.,-1.5%,.
CCOC(=O)Nc1ccc2c(C)cc(=O)oc2c1,-1.9%,14.1µM*,?,?,15.1µM*,18.4µM*
O=C(NCCc1cccs1)c1cccs1,-1.7%,?,2.82µM*,2.82µM*,13.5µM*,?
CCc1cccc(NC(=O)c2cc3c(=O)[nH]c4ccccc4c3n2C)c1,.,5.5%,.,.,-4.2%,.
COc1ccc(CCNC(=O)CCS(=O)(=O)c2cc(Br)cc3c2N(C(C)=O)CC3)cc1OC,.,-0.7%,.,.,1.4%,.
Cc1ccc(-c2nnc(SCC#CCOC(=O)c3cccs3)o2)cc1,-4.2%,6.1%,19.9%,18.3%,19µM*,11.7%
NS(=O)(=O)c1ccc(NCC2COc3ccccc3O2)c([N+](=O)[O-])c1 (stereo not given),4.9%,11.2%,21.0%,-1.3%,-10.8%,4.0%
CCOc1ccc(NC(=O)CCC(=O)NNC(=O)COc2ccc(C)cc2)cc1,-5.6%,-12.6%,-2.2%,-8.9%,0.5%,6.6%
CCCC(=O)n1nc(-c2ccco2)nc1SCc1ccccc1,2.1%,?,17.4%,13.3%,9.53µM*,7.6%
COC(=O)c1ccccc1NC(=O)c1c(O)c2c([nH]c1=O)CCCC2,-3.5%,9.4%,2.8%,4.0%,21.3µM*,1.6%
O=C(Nc1ccc(-c2csc(-c3ccccc3)n2)cc1)c1ccccc1Cl,-3.0%,-1.0%,1.2%,-3.6%,?,-1.9%
COc1ccc(OCC(=O)Nc2cccc(C(=O)Nc3ccccc3C(=O)O)c2)cc1,-0.3%,12.9%,-1.8%,1.0%,23.9µM*,0.3%
COc1cc(/C=N/NC(=O)c2cccc([N+](=O)[O-])c2)ccc1OCc1ccccc1,0.4%,-0.5%,0.5%,-1.8%,10.2%,-1.5%
COCn1c(-c2ccc(OC)cc2)nc2ccccc21,?,14.1µM*,2.51µM*,?,6.01µM*,?
CCOc1ccccc1NC(=O)N(Cc1ccc(F)cc1)C1CCN(CC)CC1,.,.,.,.,0.4%,.
CS(=O)(=O)C1=NN2C(=N)/C(=C\c3ccc(OC(=O)c4ccco4)cc3)C(=O)N=C2S1,.,.,-0.8%,0.9%,?,0.9%
Cc1ccc(-c2nnc(Nc3ccc4c(c3)OCO4)c3ccccc23)cc1S(=O)(=O)NC(C)C,-1.4%,0.8%,-0.5%,0.8%,5.36µM*,-6.0%
CC(C)C(=O)Nc1nc2ccc(S(C)(=O)=O)cc2s1,-1.4%,26.8%,18.2%,14.0%,?,-2.3%
c1ccc(CN2COc3c(ccc4c5c(ccc34)CN(Cc3ccccc3)CO5)C2)cc1,-0.5%[7.66 µM],-22.3%[9.22 µM],.,.,.,.
CC(C)CCNC(=O)CCn1c(=O)c2cccn2c2cccnc21,.,.,.,.,0.5%,.
NNC(=O)c1nn(-c2ccc(Cl)cc2)cc1O,.,.,?,?,13.5µM*,1.4%
COc1ccc(C(=O)Nc2ccc3nc(N4CCN(C)CC4)cc(C)c3c2)c(OC)c1,.,.,-0.3%,0.1%,16.9µM*,7.3%
SMILES,Luc counter,SMN2 splice enh,Rab9 prom act,NPC1 promoter act,FLuc modulator,ELG1 genotoxic
COc1ccc(CNC(=O)CCCCCNC(=O)N2CCn3c2nc2ccccc23)cc1,.,.,-1.8%,-13.8%,16.9µM*,0.3%
CCOc1ccc(Nc2cc(C)nc3nncn23)cc1,.,16.4%,.,.,-7.9%,.
Brc1ccc(-c2ccc(CNCc3ccccn3)o2)cc1,.,.,2.8%,24.1%,15.1µM*,3.3%
Cc1cc(C(=O)N/N=C/c2c(C)nn(-c3ccccc3)c2C)n[nH]1,.,.,22.1%,19.8%,16.9µM*,7.9%
CCOc1ccc(C2c3c(oc4ccccc4c3=O)C(=O)N2Cc2ccc3c(c2)OCO3)cc1 (stereo not given),.,12.2%,.,.,0.2%,.
COc1ccc(NC(=O)c2ccccc2)c([N+](=O)[O-])c1,-5.3%,?,2.82µM*,?,?,?
COc1ccc(CNCc2c(C(=O)O)c(C)n(Cc3ccccc3C)c2C)cc1OC,.,21.9%,.,.,-0.9%,.
COc1ccc(/C=C/C(=O)N(C)C2CCCCC2)cc1Br,-2.1%,?,22.5%,15.7%,23.9µM*,?
COc1cc(/C=C(\C#N)c2nc3ccccc3[nH]2)ccc1OCc1ccc(F)cc1,.,13.9%,.,.,5.0%,.
N#C/C(=C\c1ccc(-c2ccc(F)cc2F)o1)c1nc2ccccc2[nH]1,.,2.8%,.,.,-10.7%,.
O=C1/C(=C\c2ccccc2)SC(=S)N1CCC(=O)N1CCCCC1CCO (stereo not given),.,.,-0.3%,-7.7%,16.9µM*,-4.9%
CCc1ccc(C(=O)NNC(=O)c2ccc(OCC(=O)N3CCOCC3)c(OC)c2)cc1,.,.,-11.6%,-5.6%,0.0%,-0.3%
C=CCn1cccc(C(=O)Nc2ccc(OCC)cc2)c1=O,-2.7%,-20.5%,?,?,16.9µM*,15.6%
COc1ccc(-c2nc3ccccc3o2)cc1NC(=O)COc1cc(C)cc(C)c1,.,.,.,.,-5.8%,.
N[C@H](Cn1ccc(=O)n(Cc2ccccc2C(=O)O)c1=O)C(=O)O,-0.4%,.,.,.,.,.
N#Cc1ccccc1/C=N/Nc1nc(-c2ccccc2)c2cc(Cl)ccc2n1,4.5%,8.7%,-4.0%,-2.8%,-1.1%,15.1%
COCCN1C(=O)/C(=C/c2ccc(N3CCCC3)cc2C)SC1=S,-17.0%,.,20.0%,-0.3%,4.78µM*,2.8%
CCc1ccc(C(=O)c2cn(CC(=O)Nc3cc(OC)ccc3OC)c3ccc(Cl)cc3c2=O)cc1,.,14.7%,.,.,0.5%,.
COc1cccc(NC2=Nc3cccc4cccc2c34)c1,-0.8%,13.5%,-3.2%,-3.1%,12µM*,3.8%
COc1ccc(OCc2cc(C(=O)N(C)Cc3nccn3C)no2)c2ccccc12,.,.,-0.1%,-3.1%,6.3%,-4.9%
O=C(CCCC(=O)c1ccc(F)cc1)c1ccc(F)cc1,.,.,1µM*,2.82µM*,3.01µM*,?
CCn1cnc2cc(NCc3ccc(Br)cc3)ccc21,.,.,0.708µM*,3.55µM*,13.5µM*,?
